Assay [1] deals with High affinity nerve growth factor receptor (Homo sapiens) (UniProt P04629). The conditions noted are these: at 1 µM.
The target of assay [2] is BDNF/NT-3 growth factors receptor (Homo sapiens) (UniProt Q16620). The settings on record: at 0.1 µM.
Assay [3] has the same target. The settings on record: at 1 µM.
Assay [4] addresses NT-3 growth factor receptor (Homo sapiens) (UniProt Q16288). The settings on record: at 0.1 µM.
For assay [5] the target is unchanged. The settings on record: at 1 µM.
The target in assay [6] is T1, Tyrosine-protein kinase TXK (Homo sapiens) (UniProt P42681).
T1 sequence (whole entry): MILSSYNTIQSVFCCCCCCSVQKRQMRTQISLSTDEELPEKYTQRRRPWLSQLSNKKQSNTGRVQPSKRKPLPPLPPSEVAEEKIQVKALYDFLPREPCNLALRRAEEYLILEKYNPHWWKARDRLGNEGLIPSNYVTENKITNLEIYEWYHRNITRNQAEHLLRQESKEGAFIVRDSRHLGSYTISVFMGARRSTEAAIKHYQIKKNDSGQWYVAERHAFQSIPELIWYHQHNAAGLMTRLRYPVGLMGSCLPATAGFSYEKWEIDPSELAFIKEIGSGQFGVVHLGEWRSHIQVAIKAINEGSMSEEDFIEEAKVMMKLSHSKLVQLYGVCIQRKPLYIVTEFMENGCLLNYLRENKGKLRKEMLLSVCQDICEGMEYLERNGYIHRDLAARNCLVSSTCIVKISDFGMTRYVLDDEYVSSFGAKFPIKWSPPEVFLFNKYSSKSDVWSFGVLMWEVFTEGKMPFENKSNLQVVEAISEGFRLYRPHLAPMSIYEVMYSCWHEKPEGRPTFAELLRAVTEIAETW
The settings on record: at 0.1 µM.

In assay [7] the target is T1, Tyrosine-protein kinase TXK (Homo sapiens). The settings on record: at 1 µM.
Assay [8] concerns the target Non-receptor tyrosine-protein kinase TYK2 (Homo sapiens) (UniProt P29597). The conditions noted are these: at 0.1 µM.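 Further: each value is a mean of the inhibition readings.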
Assay [9] deals with T2, Dual specificity protein kinase TTK (Homo sapiens) (UniProt P33981).
T2 sequence (whole entry): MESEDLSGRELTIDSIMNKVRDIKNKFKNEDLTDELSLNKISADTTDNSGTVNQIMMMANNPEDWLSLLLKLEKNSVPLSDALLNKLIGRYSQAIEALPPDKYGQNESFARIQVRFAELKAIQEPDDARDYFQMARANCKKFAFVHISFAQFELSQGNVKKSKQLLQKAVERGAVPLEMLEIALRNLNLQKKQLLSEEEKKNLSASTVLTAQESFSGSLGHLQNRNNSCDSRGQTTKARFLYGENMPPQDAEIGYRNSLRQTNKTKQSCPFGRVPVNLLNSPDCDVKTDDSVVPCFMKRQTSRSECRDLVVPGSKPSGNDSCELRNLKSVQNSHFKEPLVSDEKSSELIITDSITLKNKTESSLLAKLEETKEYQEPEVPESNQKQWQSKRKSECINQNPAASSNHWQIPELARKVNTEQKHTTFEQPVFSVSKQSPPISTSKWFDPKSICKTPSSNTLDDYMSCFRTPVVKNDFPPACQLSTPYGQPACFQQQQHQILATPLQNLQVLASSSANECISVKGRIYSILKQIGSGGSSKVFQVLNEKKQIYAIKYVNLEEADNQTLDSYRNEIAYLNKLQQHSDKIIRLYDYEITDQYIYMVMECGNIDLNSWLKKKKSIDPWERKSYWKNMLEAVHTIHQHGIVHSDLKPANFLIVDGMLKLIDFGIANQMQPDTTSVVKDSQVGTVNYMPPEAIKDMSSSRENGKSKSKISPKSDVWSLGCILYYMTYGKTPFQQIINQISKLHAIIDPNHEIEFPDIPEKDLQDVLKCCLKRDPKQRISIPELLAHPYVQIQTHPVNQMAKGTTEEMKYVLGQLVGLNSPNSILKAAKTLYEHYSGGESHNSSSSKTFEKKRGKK
The conditions noted are these: at 1 µM.

For assay [10], the target named is T3, Aurora kinase A (Homo sapiens) (UniProt O14965).
T3 sequence (whole entry): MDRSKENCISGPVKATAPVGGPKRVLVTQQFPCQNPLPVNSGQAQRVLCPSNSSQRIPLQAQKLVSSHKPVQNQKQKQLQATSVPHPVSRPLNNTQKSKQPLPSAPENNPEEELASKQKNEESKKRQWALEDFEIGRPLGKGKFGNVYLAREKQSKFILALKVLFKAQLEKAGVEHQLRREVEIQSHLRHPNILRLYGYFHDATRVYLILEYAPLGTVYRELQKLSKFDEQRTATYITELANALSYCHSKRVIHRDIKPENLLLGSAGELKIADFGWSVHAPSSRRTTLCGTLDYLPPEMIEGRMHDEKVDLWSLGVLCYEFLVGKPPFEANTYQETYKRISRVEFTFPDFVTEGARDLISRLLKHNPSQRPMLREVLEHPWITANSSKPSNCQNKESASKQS
The settings on record: at 0.1 µM.

The target of assay [11] is T3, Aurora kinase A (Homo sapiens). The conditions noted are these: at 1 µM.
Assay [12] addresses Aurora kinase B (Homo sapiens) (UniProt Q96GD4). The conditions noted are these: at 0.1 µM.
For assay [13] the target is unchanged. The conditions noted are these: at 1 µM.
Assay [14] has as its target T4, Aurora kinase C (Homo sapiens) (UniProt Q9UQB9).
T4 sequence (whole entry): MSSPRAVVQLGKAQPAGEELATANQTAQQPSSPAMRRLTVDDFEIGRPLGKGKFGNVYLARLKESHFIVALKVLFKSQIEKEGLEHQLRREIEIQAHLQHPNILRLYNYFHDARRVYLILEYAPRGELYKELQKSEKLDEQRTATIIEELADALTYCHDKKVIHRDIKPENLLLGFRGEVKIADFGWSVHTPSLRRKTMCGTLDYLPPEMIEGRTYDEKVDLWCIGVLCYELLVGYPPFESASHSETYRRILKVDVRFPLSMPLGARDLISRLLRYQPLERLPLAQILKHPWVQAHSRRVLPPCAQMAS
The settings on record: at 0.1 µM.

The target of assay [15] is T4, Aurora kinase C (Homo sapiens). The conditions noted are these: at 1 µM.
Assay [16] concerns the target Serine/threonine-protein kinase 10 (Homo sapiens) (UniProt O94804). The settings on record: at 0.1 µM.
The target is the same in assay [17]. The settings on record: at 1 µM.
In assay [18] the target is T5, Mitogen-activated protein kinase kinase kinase kinase 2 (Homo sapiens) (UniProt Q12851).
T5 sequence (whole entry): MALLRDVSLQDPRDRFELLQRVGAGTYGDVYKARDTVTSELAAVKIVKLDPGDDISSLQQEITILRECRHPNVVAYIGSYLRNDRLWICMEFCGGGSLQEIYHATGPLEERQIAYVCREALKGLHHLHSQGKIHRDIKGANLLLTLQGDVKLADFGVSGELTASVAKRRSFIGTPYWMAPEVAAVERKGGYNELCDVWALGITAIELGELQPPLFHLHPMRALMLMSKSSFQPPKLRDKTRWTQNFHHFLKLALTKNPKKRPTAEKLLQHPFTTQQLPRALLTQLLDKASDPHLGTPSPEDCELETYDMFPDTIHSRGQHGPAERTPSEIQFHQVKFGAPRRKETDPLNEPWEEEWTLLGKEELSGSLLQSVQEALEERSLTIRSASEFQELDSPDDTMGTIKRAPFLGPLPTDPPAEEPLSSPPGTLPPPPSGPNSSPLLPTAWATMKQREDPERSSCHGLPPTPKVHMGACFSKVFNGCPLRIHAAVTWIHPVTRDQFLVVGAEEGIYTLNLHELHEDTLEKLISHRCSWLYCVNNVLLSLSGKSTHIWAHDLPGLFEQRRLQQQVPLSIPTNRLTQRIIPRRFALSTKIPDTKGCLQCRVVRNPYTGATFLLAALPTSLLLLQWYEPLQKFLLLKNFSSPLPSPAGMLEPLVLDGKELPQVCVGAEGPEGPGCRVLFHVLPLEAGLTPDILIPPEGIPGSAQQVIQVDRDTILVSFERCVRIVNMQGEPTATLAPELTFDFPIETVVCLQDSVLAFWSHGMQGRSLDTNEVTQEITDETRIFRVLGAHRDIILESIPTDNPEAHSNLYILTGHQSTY
The settings on record: at 0.1 µM.

Assay [19] concerns the target T5, Mitogen-activated protein kinase kinase kinase kinase 2 (Homo sapiens). The settings on record: at 1 µM.
Assay [20] has as its target Mitogen-activated protein kinase kinase kinase kinase 4 (Homo sapiens) (UniProt O95819). The settings on record: at 0.1 µM.

Each structure is given as a SMILES string.

Sequence of Aurora kinase B (Homo sapiens) (Q96GD4 whole entry): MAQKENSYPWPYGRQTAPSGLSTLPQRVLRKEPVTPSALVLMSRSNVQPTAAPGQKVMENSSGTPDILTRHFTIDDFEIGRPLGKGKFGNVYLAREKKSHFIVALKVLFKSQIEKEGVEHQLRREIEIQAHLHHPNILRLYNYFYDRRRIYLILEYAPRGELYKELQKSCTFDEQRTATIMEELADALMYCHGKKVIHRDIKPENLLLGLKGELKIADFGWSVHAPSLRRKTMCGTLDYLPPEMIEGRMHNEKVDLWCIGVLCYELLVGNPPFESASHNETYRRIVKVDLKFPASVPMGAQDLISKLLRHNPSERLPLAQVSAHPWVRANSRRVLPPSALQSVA
Sequence of BDNF/NT-3 growth factors receptor (Homo sapiens) (Q16620 32-822 limits assumed): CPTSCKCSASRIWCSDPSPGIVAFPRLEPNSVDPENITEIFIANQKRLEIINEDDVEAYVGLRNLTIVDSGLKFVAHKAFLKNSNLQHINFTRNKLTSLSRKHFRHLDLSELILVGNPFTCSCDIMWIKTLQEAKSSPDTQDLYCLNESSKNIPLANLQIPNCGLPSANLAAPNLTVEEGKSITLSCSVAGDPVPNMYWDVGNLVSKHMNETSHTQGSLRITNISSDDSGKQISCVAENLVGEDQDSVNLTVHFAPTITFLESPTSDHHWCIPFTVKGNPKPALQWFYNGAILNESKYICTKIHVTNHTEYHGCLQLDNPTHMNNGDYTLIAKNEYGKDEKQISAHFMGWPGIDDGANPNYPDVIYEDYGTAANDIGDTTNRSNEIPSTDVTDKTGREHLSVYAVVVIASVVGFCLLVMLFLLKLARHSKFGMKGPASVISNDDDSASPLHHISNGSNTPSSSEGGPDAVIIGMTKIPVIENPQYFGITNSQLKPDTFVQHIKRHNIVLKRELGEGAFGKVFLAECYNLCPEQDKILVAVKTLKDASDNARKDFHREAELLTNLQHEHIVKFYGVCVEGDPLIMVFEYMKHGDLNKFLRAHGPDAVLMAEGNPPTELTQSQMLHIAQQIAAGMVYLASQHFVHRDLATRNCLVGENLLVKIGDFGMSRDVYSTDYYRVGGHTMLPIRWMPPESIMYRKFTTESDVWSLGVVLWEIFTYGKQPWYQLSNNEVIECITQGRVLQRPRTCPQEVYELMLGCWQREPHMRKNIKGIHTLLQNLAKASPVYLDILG
Sequence of Mitogen-activated protein kinase kinase kinase kinase 4 (Homo sapiens) (O95819 2-1239 limits assumed): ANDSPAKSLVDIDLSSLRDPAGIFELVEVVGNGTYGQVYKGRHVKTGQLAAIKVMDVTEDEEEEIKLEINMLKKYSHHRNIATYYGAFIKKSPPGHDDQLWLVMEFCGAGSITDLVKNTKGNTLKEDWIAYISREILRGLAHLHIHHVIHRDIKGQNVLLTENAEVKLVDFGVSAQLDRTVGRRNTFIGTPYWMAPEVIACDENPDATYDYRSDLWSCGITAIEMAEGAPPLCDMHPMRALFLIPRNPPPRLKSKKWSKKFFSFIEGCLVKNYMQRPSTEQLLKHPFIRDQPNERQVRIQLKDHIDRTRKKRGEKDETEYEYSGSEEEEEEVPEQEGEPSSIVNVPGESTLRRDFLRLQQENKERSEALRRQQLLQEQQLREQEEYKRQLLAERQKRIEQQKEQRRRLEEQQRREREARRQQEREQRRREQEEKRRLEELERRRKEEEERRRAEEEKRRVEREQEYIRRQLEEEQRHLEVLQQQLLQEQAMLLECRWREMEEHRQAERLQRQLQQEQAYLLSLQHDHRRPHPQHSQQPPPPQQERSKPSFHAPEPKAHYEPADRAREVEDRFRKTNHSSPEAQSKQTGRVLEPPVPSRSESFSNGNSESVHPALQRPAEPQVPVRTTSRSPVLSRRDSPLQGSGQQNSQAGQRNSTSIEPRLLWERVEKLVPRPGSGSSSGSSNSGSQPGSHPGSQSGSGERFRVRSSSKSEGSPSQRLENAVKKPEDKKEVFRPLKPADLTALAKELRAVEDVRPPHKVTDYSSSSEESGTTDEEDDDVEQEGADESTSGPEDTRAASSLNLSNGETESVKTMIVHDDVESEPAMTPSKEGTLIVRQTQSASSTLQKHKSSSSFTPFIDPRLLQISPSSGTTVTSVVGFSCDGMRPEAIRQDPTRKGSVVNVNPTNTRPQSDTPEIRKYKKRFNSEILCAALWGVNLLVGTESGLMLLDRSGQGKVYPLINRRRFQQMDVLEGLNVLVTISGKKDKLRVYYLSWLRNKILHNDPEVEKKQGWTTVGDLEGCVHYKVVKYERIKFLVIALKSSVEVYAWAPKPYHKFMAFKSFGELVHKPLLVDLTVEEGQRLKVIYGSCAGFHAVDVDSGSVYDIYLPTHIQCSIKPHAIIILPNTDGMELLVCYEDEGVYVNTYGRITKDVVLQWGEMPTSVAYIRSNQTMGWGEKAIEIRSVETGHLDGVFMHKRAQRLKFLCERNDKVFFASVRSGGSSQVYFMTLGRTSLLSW
Sequence of High affinity nerve growth factor receptor (Homo sapiens) (P04629 33-796 limits assumed): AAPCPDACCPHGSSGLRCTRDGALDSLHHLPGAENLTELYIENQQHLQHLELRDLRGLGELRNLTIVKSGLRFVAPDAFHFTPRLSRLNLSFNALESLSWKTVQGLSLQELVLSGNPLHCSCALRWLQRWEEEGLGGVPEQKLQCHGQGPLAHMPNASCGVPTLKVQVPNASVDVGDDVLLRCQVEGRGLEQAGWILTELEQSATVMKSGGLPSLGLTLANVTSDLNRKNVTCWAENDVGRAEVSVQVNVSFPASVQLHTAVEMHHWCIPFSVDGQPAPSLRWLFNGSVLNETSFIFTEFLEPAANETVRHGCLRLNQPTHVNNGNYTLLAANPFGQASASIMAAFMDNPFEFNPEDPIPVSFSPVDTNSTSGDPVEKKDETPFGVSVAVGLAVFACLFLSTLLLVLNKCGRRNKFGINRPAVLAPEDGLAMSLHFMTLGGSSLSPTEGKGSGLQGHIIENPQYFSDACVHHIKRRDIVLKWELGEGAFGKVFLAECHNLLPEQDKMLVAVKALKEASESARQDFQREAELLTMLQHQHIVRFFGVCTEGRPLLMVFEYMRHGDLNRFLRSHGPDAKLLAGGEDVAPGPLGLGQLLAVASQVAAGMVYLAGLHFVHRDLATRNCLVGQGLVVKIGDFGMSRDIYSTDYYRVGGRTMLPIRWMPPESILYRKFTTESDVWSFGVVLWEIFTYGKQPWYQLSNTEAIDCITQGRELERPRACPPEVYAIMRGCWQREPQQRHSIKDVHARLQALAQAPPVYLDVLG
Sequence of NT-3 growth factor receptor (Homo sapiens) (Q16288 32-839 limits assumed): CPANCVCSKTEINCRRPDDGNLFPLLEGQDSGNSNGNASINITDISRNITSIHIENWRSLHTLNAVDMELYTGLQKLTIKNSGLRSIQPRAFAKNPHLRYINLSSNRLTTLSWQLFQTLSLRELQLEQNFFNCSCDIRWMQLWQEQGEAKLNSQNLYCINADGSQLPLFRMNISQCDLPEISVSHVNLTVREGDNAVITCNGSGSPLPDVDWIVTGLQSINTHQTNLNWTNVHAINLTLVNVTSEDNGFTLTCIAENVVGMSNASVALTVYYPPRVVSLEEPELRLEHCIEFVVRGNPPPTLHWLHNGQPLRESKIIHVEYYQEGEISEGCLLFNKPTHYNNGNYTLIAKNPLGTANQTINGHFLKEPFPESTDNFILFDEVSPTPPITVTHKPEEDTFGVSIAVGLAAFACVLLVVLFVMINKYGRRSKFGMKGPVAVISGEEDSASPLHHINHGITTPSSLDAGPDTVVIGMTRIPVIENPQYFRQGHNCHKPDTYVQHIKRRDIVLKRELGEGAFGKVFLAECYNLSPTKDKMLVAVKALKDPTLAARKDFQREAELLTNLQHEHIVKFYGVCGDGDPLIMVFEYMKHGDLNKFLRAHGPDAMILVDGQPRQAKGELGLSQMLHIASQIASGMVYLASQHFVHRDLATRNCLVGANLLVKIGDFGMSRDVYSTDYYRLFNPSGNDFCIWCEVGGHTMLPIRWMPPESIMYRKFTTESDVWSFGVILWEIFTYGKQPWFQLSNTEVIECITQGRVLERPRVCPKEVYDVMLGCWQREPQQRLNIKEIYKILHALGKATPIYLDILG
Sequence of Serine/threonine-protein kinase 10 (Homo sapiens) (O94804 whole entry, looked up): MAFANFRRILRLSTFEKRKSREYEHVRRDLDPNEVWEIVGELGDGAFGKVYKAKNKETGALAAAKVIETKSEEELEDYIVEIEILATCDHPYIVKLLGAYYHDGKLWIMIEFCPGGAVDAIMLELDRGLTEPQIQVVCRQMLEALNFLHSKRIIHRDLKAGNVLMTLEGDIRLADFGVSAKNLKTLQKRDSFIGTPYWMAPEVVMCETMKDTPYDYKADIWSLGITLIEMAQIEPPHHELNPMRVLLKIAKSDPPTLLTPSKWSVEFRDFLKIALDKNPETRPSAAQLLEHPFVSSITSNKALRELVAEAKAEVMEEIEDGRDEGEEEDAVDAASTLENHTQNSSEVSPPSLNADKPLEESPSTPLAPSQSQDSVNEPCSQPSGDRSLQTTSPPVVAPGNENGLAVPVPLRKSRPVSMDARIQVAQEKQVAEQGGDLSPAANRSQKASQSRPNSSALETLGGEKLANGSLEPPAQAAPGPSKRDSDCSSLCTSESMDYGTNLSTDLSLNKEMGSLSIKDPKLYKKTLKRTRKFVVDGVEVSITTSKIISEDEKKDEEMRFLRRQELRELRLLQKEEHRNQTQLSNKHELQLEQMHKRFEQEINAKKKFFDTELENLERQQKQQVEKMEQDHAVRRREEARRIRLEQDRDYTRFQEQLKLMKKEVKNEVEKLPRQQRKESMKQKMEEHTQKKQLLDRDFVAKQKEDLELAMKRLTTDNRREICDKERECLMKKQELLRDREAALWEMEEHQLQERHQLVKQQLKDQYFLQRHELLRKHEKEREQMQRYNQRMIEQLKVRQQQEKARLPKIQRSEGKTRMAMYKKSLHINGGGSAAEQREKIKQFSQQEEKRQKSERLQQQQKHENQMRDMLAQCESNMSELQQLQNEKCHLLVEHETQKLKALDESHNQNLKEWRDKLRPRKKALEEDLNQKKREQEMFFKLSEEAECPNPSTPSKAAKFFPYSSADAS

As to `Cc1ccc(Nc2ccnc(Nc3cccc(C(N)=O)c3)n2)cc1O`, the inhibition (commonly the change of the read-out against control, counted positive when it falls) in [1] was 6.07%; in [2] it was 4.59%; in assay [3], 21.6%; in [4] it was 3.13%; in assay [5], 11.5%; in assay [6], 10.1%. Also, the inhibition in assay [7] was 43.7%; in assay [8], -1.77%; in assay [9], 16.3%; in assay [10], 14.3%; in assay [11], 73.4%; in assay [12], 6.44%. Moreover, the inhibition in assay [13] came to 42.6%; in assay [14], 8.25%; in assay [15], 85.4%; in assay [16], 7.05%; in [17] it was 38.9%; in assay [18] it was 2.07%. Moreover, the figures for the inhibition in assay [19] and in [20] were 8.97% and 6.53%, respectively.
For the compound `Cc1cc(Cl)cc2c1NC(=O)C2=NNc1ccc(S(N)(=O)=O)cc1`, the inhibition in assay [1] worked out at 2.26%; in assay [2], 1.15%; in [3], 4.46%; in [4], 1.2%; in [5] it was 3.59%; in [6], 2.77%. The inhibition in assay [7] was 3.71%; in [8] it was -5.56%; in assay [9] it was 9.15%; in assay [10], 1.75%; in assay [11], 4.36%; in assay [12] it was 4.55%. Besides, the inhibition in [13] was 6.64%; in [14] it was 2.52%; in [15] it was -3.99%; in [16], 1.5%; in assay [17], 7.34%; in [18] it was 1%. The inhibition is 0.54% in assay [19] and 12.7% in assay [20].
Consider `COc1ccc(-c2nn3ncccc3c2-c2ccnc(Nc3cccc(C(F)(F)F)c3)n2)cc1`, for which the inhibition in [1] came to 3.94%; in assay [2], 1.95%; in assay [3] it was 3.32%; in assay [4], 2.64%; in [5], 1.56%; in assay [6] it was 0.17%. For the same compound, the inhibition in assay [7] turned out to be 3.03%; in [8] it was 0.38%; in assay [9], 6.51%; in assay [10], 2.9%; in assay [11], 5.62%; in [12] it was 1.05%. Also, the inhibition in assay [13] was 5.57%; in assay [14] it was 1.98%; in assay [15], 5.91%; in assay [16], 6.76%; in [17], 12.3%; in [18], 2.11%. Besides, the inhibition in [19] was 1.6%; in assay [20], 3.02%.
For `C[C@@H](Oc1cc(-n2cnc3ccc(OCC4CCN(C)CC4)cc32)sc1C(N)=O)c1ccccc1C(F)(F)F`, the inhibition in assay [1] was 0.72%; in [2], -0.51%; in assay [3] it was 1.01%; in assay [4], -0.61%; in [5], 0.64%; in assay [6], -1.27%. In addition, the inhibition in assay [7] is 1.35%; in [8], 2.67%; in [9], 1.44%; in assay [10], -0.53%; in assay [11], -0.47%; in assay [12], -2.46%. For the same compound, the inhibition was 2.14% in [13]; -1.94% in [14]; 0.8% in assay [15]; 64.5% in assay [16]; 90.5% in assay [17]; 1.86% in assay [18]. Further, the inhibition in assay [19] is 12.1%; in assay [20], -0.3%.
As for `Nc1nccc(C#Cc2cncnc2Nc2ccc(OCc3cccc(F)c3)c(Cl)c2)n1`, the inhibition is 9.29% in assay [1]; 3.48% in assay [2]; 11.3% in assay [3]; 2.67% in [4]; 9.94% in [5]; 3.85% in [6]. In addition, the inhibition in assay [7] is 8.58%; in assay [8], -3.29%; in assay [9], 14.2%; in assay [10], 1.06%; in [11], 15.2%; in assay [12], 5.2%. The inhibition is 13.2% in assay [13]; 3.04% in assay [14]; 10.1% in [15]; 5.76% in assay [16]; 11.4% in assay [17]; 1.38% in assay [18]. Also, the inhibition in assay [19] is -0.42%; in assay [20] it was 6.33%.
